# PubChem BioAssay (EPA / NIEHS)
# Active and inactive are the calls of the source. How the source made its calls: active means hit-call score of the fitted dose curve at least 0.9, where 1 is the maximum; inactive means score below 0.9.
# Legend:
# [1] = read-out: Forkhead box O1 (FOXO1), FOXO1 (gene 2308); assay: LTEA_HepaRG_FOXO1: Life Technologies and Expression Analysis (LTEA) Assay for Forkhead box O1 (FOXO1) using HepaRG (AID 2283456); conditions: mRNA level, 48 h; actives raise or lower the signal
# Method in brief: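 Using one lot of HepaRG hepatic cells kept in 0.5% DMSO, the team applied test chemicals in duplicate, half-log dilutions from 100 uM, for 48 h. Expression, normalised to ACTB/GAPDH/POLR2A, was compared with vehicle in either direction.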
# [2] = CEETOX_H295R_TESTO: CeeTox H295R High-throughput Steroidogenesis Assay for Testosterone (TESTO) (AID 2283457); conditions: actives raise or lower the signal
# Method in brief: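 H295R human adrenal cells in DMEM/F12 with ITS+ and Nu-Serum, exposed to chemicals for 48 h. Testosterone in medium measured by MTBE extraction, reverse-phase HPLC-MS/MS; bidirectional fit versus DMSO baseline. MTT viability checked in same wells.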
# [3] = read-out: growth arrest and DNA damage 45 (GADD45A), GADD45A (gene 1647); assay: LTEA_HepaRG_GADD45A: Life Technologies and Expression Analysis (LTEA) Assay for growth arrest and DNA damage 45 (GADD45A) using HepaRG (AID 2283458); conditions: mRNA level, 48 h; actives raise or lower the signal
# Method in brief: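 Transcript induction or loss, quantified by TaqMan qRT-PCR against three housekeeping genes, is the read-out. HepaRG cells received chemicals for 48 h across eight half-log concentrations from 100 uM in 0.5% DMSO; gain and loss fitted relative to DMSO.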
# [4] = read-out: ABC Transporter (ABCB1), ABCB1 (gene 5243); assay: LTEA_HepaRG_ABCB1: Life Technologies and Expression Analysis (LTEA) Assay for ABC Transporter (ABCB1) using HepaRG (AID 2283460); conditions: mRNA level, 48 h; actives raise or lower the signal
# Method in brief: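 Human liver HepaRG line treated 48 h with up to 100 uM compound (eight half-log points, 0.5% DMSO); ABCB1 mRNA change fitted bidirectionally against DMSO controls.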
# [5] = read-out: growth arrest and DNA damage 45 (GADD45B), GADD45B (gene 4616); assay: LTEA_HepaRG_GADD45B: Life Technologies and Expression Analysis (LTEA) Assay for growth arrest and DNA damage 45 (GADD45B) using HepaRG (AID 2283461); conditions: mRNA level, 48 h; actives raise or lower the signal
# Method in brief: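 Differentiated HepaRG cells, plated 48 h then switched to serum-free induction medium, were exposed 48 h in duplicate to eight half-log concentrations from 100 uM in 0.5% DMSO; mRNA quantified by qRT-PCR, normalized to ACTB/GAPDH/POLR2A, bidirectional fit versus DMSO.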
# [6] = read-out: ABC Transporter (ABCC3), ABCC3 (gene 8714); assay: LTEA_HepaRG_ABCC3: Life Technologies and Expression Analysis (LTEA) Assay for ABC Transporter (ABCC3) using HepaRG (AID 2283462); conditions: mRNA level, 48 h; actives raise or lower the signal
# Method in brief: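 HepaRG cells in serum-free induction medium were exposed for 48 h in duplicate to 8-point half-log concentrations topping at 100 uM in 0.5% DMSO. ABCC3 mRNA was measured by qRT-PCR normalized to ACTB, GAPDH and POLR2A, with bidirectional fitting versus DMSO.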
# [7] = read-out: ABC Transporter (ABCB11), ABCB11 (gene 8647); assay: LTEA_HepaRG_ABCB11: Life Technologies and Expression Analysis (LTEA) Assay for ABC Transporter (ABCB11) using HepaRG (AID 2283463); conditions: mRNA level, 48 h; actives raise or lower the signal
# Method in brief: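 Using HepaRG cultures held in 0.5% DMSO, chemicals were tested at half-log dilutions from 100 uM for 48 h. Induction or suppression of ABCB11 mRNA, normalized to ACTB, GAPDH and POLR2A, was fitted bidirectionally against vehicle.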
# [8] = read-out: ABC Transporter (ABCC2), ABCC2 (gene 1244); assay: LTEA_HepaRG_ABCC2: Life Technologies and Expression Analysis (LTEA) Assay for ABC Transporter (ABCC2) using HepaRG (AID 2283464); conditions: mRNA level, 48 h; actives raise or lower the signal
# Method in brief: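 HepaRG cells were plated 48 h, switched to serum-free induction medium, then exposed in duplicate for 48 h to 8 concentrations (top 100 uM, half-log steps, 0.5% DMSO). ABCC2 mRNA was measured by qRT-PCR normalized to ACTB/GAPDH/POLR2A; bidirectional fitting versus DMSO.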
# [9] = read-out: Forkhead box O3 (FOXO3), FOXO3 (gene 2309); assay: LTEA_HepaRG_FOXO3: Life Technologies and Expression Analysis (LTEA) Assay for Forkhead box O3 (FOXO3) using HepaRG (AID 2283459); conditions: mRNA level, 48 h; actives raise or lower the signal
# Method in brief: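 Gene-expression endpoint: FOXO3 transcript level by qRT-PCR in HepaRG cultures treated 48 h with chemicals up to 100 uM (half-log, 0.5% DMSO vehicle).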
# [10] = read-out: Broad substrate specificity ATP-binding cassette transporter ABCG2 (Homo sapiens) (UniProt Q9UNQ0); assay: LTEA_HepaRG_ABCG2: Life Technologies and Expression Analysis (LTEA) Assay for ABC Transporter (ABCG2) using HepaRG (AID 2283465); conditions: mRNA level, 48 h; actives raise or lower the signal
# Method in brief: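 Gene expression of ABCG2 in HepaRG liver cells is quantified by qRT-PCR following 48 h exposure across an eight-point series topping at 100 uM. Values come from bidirectional fitting relative to DMSO vehicle.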
# Sequence of Broad substrate specificity ATP-binding cassette transporter ABCG2 (Homo sapiens) (Q9UNQ0 whole entry, looked up): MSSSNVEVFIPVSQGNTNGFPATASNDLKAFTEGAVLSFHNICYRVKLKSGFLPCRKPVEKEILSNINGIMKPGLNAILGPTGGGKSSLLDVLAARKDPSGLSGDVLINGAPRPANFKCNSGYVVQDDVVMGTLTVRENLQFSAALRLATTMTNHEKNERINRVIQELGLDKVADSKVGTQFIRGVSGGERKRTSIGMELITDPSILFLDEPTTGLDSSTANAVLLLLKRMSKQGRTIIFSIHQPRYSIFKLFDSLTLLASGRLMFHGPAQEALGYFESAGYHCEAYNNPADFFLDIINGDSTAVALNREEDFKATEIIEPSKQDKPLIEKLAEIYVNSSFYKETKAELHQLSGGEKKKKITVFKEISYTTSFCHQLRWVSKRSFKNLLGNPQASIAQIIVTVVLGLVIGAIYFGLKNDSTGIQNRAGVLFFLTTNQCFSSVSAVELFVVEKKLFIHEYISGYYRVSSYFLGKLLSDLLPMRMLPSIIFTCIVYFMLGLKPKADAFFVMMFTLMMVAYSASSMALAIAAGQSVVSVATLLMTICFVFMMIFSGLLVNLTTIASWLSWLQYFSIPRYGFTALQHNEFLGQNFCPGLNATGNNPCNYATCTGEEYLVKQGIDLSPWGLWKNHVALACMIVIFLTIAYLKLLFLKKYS
smiles,measurement,setting,value
CCNc1nc(NC(C)C)nc(SC)n1,outcome,[1],inactive
same,outcome,[2],inactive
same,outcome,[3],inactive
same,outcome,[4],inactive
same,outcome,[5],inactive
same,outcome,[6],inactive
same,AC50,[7],50 µM (active)
same,outcome,[8],inactive
O=C(NC(=O)c1c(F)cccc1F)Nc1cc(Cl)c(OC(F)(F)C(F)F)c(Cl)c1,outcome,[1],inactive
same,outcome,[2],inactive
same,outcome,[3],inactive
same,outcome,[9],inactive
same,outcome,[5],inactive
same,outcome,[6],inactive
same,AC50,[7],50 µM (active)
same,outcome,[8],inactive
same,outcome,[10],inactive
Cc1ccccc1O,outcome,[1],inactive
same,outcome,[3],inactive
same,outcome,[9],inactive
same,outcome,[5],inactive
same,outcome,[6],inactive
same,outcome,[7],inactive
same,outcome,[8],inactive
N#Cc1ccc(N(CC(N)=O)CC(F)(F)F)cc1C(F)(F)F,outcome,[1],inactive
same,outcome,[3],inactive
same,outcome,[9],inactive
same,outcome,[5],inactive
same,outcome,[6],inactive
same,AC50,[7],0.353 µM (active)
same,outcome,[8],inactive
CCC(C)(CC)c1cc(NC(=O)c2c(OC)cccc2OC)on1,outcome,[1],inactive
same,outcome,[3],inactive
same,outcome,[9],inactive
same,outcome,[5],inactive
same,outcome,[6],inactive
same,AC50,[7],83 µM (active)
same,AC50,[8],6.13 µM (active)
same,outcome,[10],inactive
O=S(=O)(O)C(F)(F)C(F)(F)C(F)(F)C(F)(F)C(F)(F)C(F)(F)F,outcome,[1],inactive
same,outcome,[3],inactive
same,outcome,[9],inactive
same,outcome,[5],inactive
same,outcome,[6],inactive
same,outcome,[7],inactive
same,outcome,[8],inactive
same,outcome,[10],inactive
CCSC(=O)N(CC)C1CCCCC1,outcome,[1],inactive
same,outcome,[3],inactive
same,outcome,[9],inactive
same,outcome,[5],inactive
same,outcome,[6],inactive
same,outcome,[7],inactive
same,outcome,[8],inactive
same,outcome,[10],inactive
CCC(C)c1cc([N+](=O)[O-])cc([N+](=O)[O-])c1O (configuration not stated),AC50,[1],3.37 µM (active)
same,AC50,[3],1.07 µM (active)
same,AC50,[9],1.77 µM (active)
same,AC50,[5],10.7 µM (active)
same,outcome,[6],inactive
same,AC50,[7],1.29 µM (active)
same,AC50,[8],1.46 µM (active)
CO/C=C(/C(=O)OC)c1ccccc1COc1cccc(C(F)(F)F)n1,AC50,[1],7.38 µM (active)
same,AC50,[3],9.39 µM (active)
same,outcome,[9],inactive
same,AC50,[5],24.7 µM (active)
same,AC50,[6],1.91 µM (active)
same,AC50,[7],5.64 µM (active)
same,AC50,[8],28 µM (active)
Oc1c(Cl)c(Cl)c(Cl)c(Cl)c1Cl,AC50,[1],6.85 µM (active)
same,AC50,[3],6 µM (active)
same,AC50,[9],1.64 µM (active)
same,AC50,[5],15 µM (active)
same,AC50,[6],2.09 µM (active)
same,AC50,[7],3.29 µM (active)
same,AC50,[8],2.03 µM (active)
C1CC2OC2CC1C1CO1 (configuration not stated),outcome,[1],inactive
same,outcome,[3],inactive
same,outcome,[9],inactive
same,outcome,[5],inactive
same,outcome,[6],inactive
same,outcome,[7],inactive
same,outcome,[8],inactive
same,outcome,[10],inactive
CCCCCCCCCc1ccc(O)cc1,outcome,[1],inactive
same,outcome,[3],inactive
same,outcome,[9],inactive
same,outcome,[5],inactive
same,outcome,[6],inactive
same,outcome,[7],inactive
same,outcome,[8],inactive
Oc1ccc(Cl)cc1Cl,outcome,[1],inactive
same,outcome,[3],inactive
same,outcome,[4],inactive
same,outcome,[5],inactive
same,outcome,[6],inactive
same,outcome,[7],inactive
same,outcome,[8],inactive
same,outcome,[10],inactive
Cc1ccc(O)c(C)c1,outcome,[1],inactive
same,outcome,[3],inactive
same,outcome,[9],inactive
same,outcome,[5],inactive
same,outcome,[6],inactive
same,outcome,[7],inactive
same,outcome,[8],inactive
O=C(NC(=O)c1cc(F)c(F)cc1Cl)Nc1cc(F)ccc1N1CCC(C(=O)O)CC1,outcome,[1],inactive
same,outcome,[3],inactive
same,outcome,[9],inactive
same,outcome,[5],inactive
same,outcome,[6],inactive
same,AC50,[7],2.05 µM (active)
same,outcome,[8],inactive
CC(C)(O)C(=O)Nc1ccc([N+](=O)[O-])c(C(F)(F)F)c1,AC50,[1],0.0468 µM (active)
same,outcome,[3],inactive
same,outcome,[9],inactive
same,outcome,[5],inactive
same,outcome,[7],inactive
same,outcome,[8],inactive
same,outcome,[10],inactive
Cc1ccccc1[N+](=O)[O-],outcome,[1],inactive
same,outcome,[3],inactive
same,outcome,[9],inactive
same,outcome,[5],inactive
same,outcome,[6],inactive
same,outcome,[7],inactive
same,outcome,[8],inactive
